The nature of test [1]: qHTS assay to identify small molecule agonists of the hypoxia (HIF-1) signaling pathway - cell viability counter screen (AID 1224844; calls by dose curve; also: nearly all actives have a fitted effect of over 50% in size; also: potency is read from the fitted curve at half-maximal effect). The procedure, abridged: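 HRE-bla ME-180 cells, 2,000/well in 0.5% dialyzed FBS medium, treated 17 h at 37C with compounds. Viability read in the same wells as the bla reporter, by CellTiter-Glo luminescence after 30 min at room temperature.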

Test [2] can be described thus: qHTS assay to identify small molecule agonists of H2AX (AID 1224845; active = well fitted activation curve with a large enough effect in the signal ratio in the repeat runs, not every such curve was filed as active; the % refers to the signal ratio). The procedure, abridged:
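Wild-type CHO-K1 cells, plated overnight, exposed 3hr at 37C to 15 concentrations (0.76% DMSO final). Lysed, then HTRF anti-pH2AX (S139) cryptate and anti-H2AX-d2 antibodies, 24 hr room temperature; 665/620 nm emission read.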

Test [3] can be described thus: qHTS assay to identify small molecule agonists of H2AX - cell viability counter screen (AID 1224847; calls by dose curve; also: nearly all actives have a fitted effect of over 30% in size; also: potency is read from the fitted curve at half-maximal effect). The essentials:
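Wild-type CHO-K1 cells (10% FBS medium) were plated overnight at 37C, exposed to compounds at 15 concentrations for 3 hr at 37C (0.76% DMSO final), and viability was read as CellTiter-Glo luminescence after 30 min at room temperature.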

Test [4] in a line: qHTS assay to identify small molecule antagonists of the estrogen related receptor (ERR) signaling pathway from Tox21 library (AID 1224848). Also: nearly all actives have a fitted effect of over 50% in size. Also: potency is read from the fitted curve at half-maximal effect. The procedure, abridged: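 Luminescent reporter read-out (ONE-Glo) from NTP's ERR cell line after 18 h treatment at 37 C with DMSO-dissolved Tox21 compounds; cells pre-plated 6 h beforehand at 2,000 per well.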
The nature of test [5]: qHTS RealTime-Glo MT Cell Viability Assay in HepG2 cells - 24 hour (AID 1224867). Also: nearly all actives have a fitted effect of over 50% in size. Also: potency is read from the fitted curve at half-maximal effect. The essentials: (§1)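 Cell number in HepG2 cultures estimated from NanoLuc luminescence generated by metabolic reduction of a prosubstrate by living cells. The homogeneous, nonlytic format allowed repeated reads at 0, 8, 16, 24, 32 and 40 h of compound exposure.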
Test [6] in a line: A CellTox Green Cytotoxicity Assay to monitor cytotoxicity in HEK293 cells - 0 hour (AID 1224869). Also: nearly all actives have a fitted effect of over 50% in size. The procedure, abridged:
(§2)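 HEK293 cells, 600/well, were preincubated 5 hours and then exposed to compounds at 37 C for up to 40 hours. A cell-impermeant cyanine dye staining dead-cell DNA was read by fluorescence at 0, 8, 16, 24, 32 and 40 h time points.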

A short description of test [7]: qHTS RealTime-Glo MT Cell Viability Assay in HepG2 cells - 40 hour (AID 1224870). Also: nearly all actives have a fitted effect of over 50% in size. Also: potency is read from the fitted curve at half-maximal effect. The essentials: (§3)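 HepG2 cells (600/well) mixed with RealTime-Glo MT reagent, settled 5 h at 37 C/5% CO2 before compound addition. Nonlytic NanoLuc luminescence from viable-cell prosubstrate reduction read repeatedly during 40 h treatment at 37 C.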
The nature of test [8]: qHTS RealTime-Glo MT Cell Viability Assay in HEK293 cells - 16 hour (AID 1224872). Also: nearly all actives have a fitted effect of over 50% in size. Also: potency is read from the fitted curve at half-maximal effect. The procedure, abridged: (§4)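 Homogeneous bioluminescent viability format in HEK293 cells (600 cells/well). Following 5 h at 37 C/5% CO2, 23 nL compound was pintooled; the signal was measured repeatedly during 40 h incubation.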
Test [9] in a line: qHTS RealTime-Glo MT Cell Viability Assay in HepG2 cells - 8 hour (AID 1224873). Also: nearly all actives have a fitted effect of over 55% in size. Also: potency is read from the fitted curve at half-maximal effect. The procedure, abridged: as §3
Test [10] in a line: qHTS RealTime-Glo MT Cell Viability Assay in HEK293 cells - 40 hour (AID 1224874). Also: nearly all actives have a fitted effect of over 50% in size. Also: potency is read from the fitted curve at half-maximal effect. The conditions noted are these: RealTime-Glo luminescence; max response: stronger effect = lower value. The procedure, abridged:
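600 cells/well were plated with the nonlytic NanoLuc/prosubstrate reagent, pre-incubated 5 h, then given 23 nL of compound in DMSO. Incubation at 37 C for 40 h, with luminescence from viable-cell-reduced substrate read repeatedly from 0 h.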

Test [11] is described as follows: A CellTox Green Cytotoxicity Assay to monitor cytotoxicity in HEK293 cells - 24 hour (AID 1224875). Also: nearly all actives have a fitted effect of over 45% in size. Also: potency is read from the fitted curve at half-maximal effect. The essentials: as §2
A short description of test [12]: qHTS RealTime-Glo MT Cell Viability Assay in HepG2 cells - 32 hour (AID 1224877). Also: nearly all actives have a fitted effect of over 55% in size. Also: potency is read from the fitted curve at half-maximal effect. The essentials: as §1
Test [13] in a line: A CellTox Green Cytotoxicity Assay to monitor cytotoxicity in HepG2 cells - 24 hour (AID 1224878). Also: nearly all actives have a fitted effect of over 45% in size. Also: potency is read from the fitted curve at half-maximal effect. The procedure, abridged: (§5)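 HepG2 cells, 600/well, preincubated 5 h with CellTox Green dye, then exposed to Tox21 compounds in DMSO at 37 C for up to 40 h. Dead-cell DNA fluorescence read at the indicated time point.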
Test [14] can be described thus: A CellTox Green Cytotoxicity Assay to monitor cytotoxicity in HepG2 cells - 40 hour (AID 1224879). Also: nearly all actives have a fitted effect of over 40% in size. Also: potency is read from the fitted curve at half-maximal effect. The procedure, abridged: as §5
A short description of test [15]: qHTS assay to identify small molecule agonists of the hypoxia (HIF-1) signaling pathway (AID 1224846; active = well fitted activation curve with a large enough effect in the signal ratio in the repeat runs, not every such curve was filed as active; the % refers to the signal ratio). The procedure, abridged: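 HRE-bla ME-180 beta-lactamase reporter cells in medium with 0.5% dialyzed FBS, pre-incubated 5 h then exposed to compounds 17 h at 37C, 5% CO2; reporter induction read with CCF4-AM FRET substrate.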
Test [16] can be described thus: A CellTox Green Cytotoxicity Assay to monitor cytotoxicity in HEK293 cells - 40 hour (AID 1224871). Also: nearly all actives have a fitted effect of over 45% in size. Also: potency is read from the fitted curve at half-maximal effect. The essentials: as §2
Test [17] is described as follows: A CellTox Green Cytotoxicity Assay to monitor cytotoxicity in HepG2 cells - 16 hour (AID 1224876). Also: nearly all actives have a fitted effect of over 45% in size. Also: potency is read from the fitted curve at half-maximal effect. The procedure, abridged:
as §5

Test [18] is described as follows: qHTS RealTime-Glo MT Cell Viability Assay in HEK293 cells - 32 hour (AID 1224868). The essentials:
as §4

The nature of test [19]: qHTS assay to identify small molecule agonists of the estrogen related receptor (ERR) signaling pathway from Tox21 library (AID 1224849; calls by dose curve; also: nearly all actives have a fitted effect of over 15% in size). The conditions noted are these: ERR reporter cell line, ONE-Glo luciferase, 18 h; at 92.4 µM (top of the series) unless noted. The essentials: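 ERR reporter cells (NTP line) pre-incubated 6 hours at 37 C, then exposed to compounds for 18 hours at 37 C. ONE-Glo luciferase luminescence was read after 30 minutes at room temperature.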

Structures are written as SMILES. A number with no mark means an inactive call. Results filed as inconclusive are left out. Activity calls are given as the source filed them. Unless noted, calls follow the shape of the dose curve; as a rule, active = well fitted curve in the direction sought with a large enough effect in the repeat runs; inconclusive = weak or mixed curves; inactive = no such curve, though single readings can be large; an effect the other way counts as inactive or inconclusive.
% is scaled to controls: 0 for no effect and ±100 for the full control effect.

In the case of `CC(O)Cn1cnc2c1c(=O)n(C)c(=O)n2C` (stereo not drawn), the Potency result in [1], in test [2], in [3], in [4], in test [5] and in test [6] was “inactive” in each case. In addition, the Potency result in test [7], in test [8], in test [9], in test [11], in test [12] and in test [13] was “inactive” in each case. Further, the Potency result in test [14] was “inactive”. Also, the max response in test [10] was 5.1%.
Take `Nc1cccc2c(N)cccc12`: the outcome in [15] was inactive. Besides, the Potency result in [3], in test [6], in [16], in [11], in test [17] and in test [12] was “inactive” throughout. Moreover, the Potency result in [13] is “inactive”.
In the case of `CCN(Cc1cccc(S(=O)(=O)O)c1)c1ccc(C(=C2C=CC(=[N+](CC)Cc3cccc(S(=O)(=O)O)c3)C=C2)c2ccc(O)cc2S(=O)(=O)[O-])cc1`, the Potency in test [4] is 16.6 µM (active). Further, the Potency entry in test [5], in test [18], in test [6], in test [7], in test [16] and in test [8] was “inactive” in each case. Also, the Potency entry in [9], in test [11], in [17], in test [12], in test [13] and in [14] was “inactive” in each case. Further, in test [10], the max response was 8.88%.
Take `COc1ccc(C(=O)NCc2ccc(OCCN(C)C)cc2)cc1OC`: the Potency entry in test [1], in [2], in test [3], in [4], in test [5] and in [18] was “inactive” throughout. The Potency entry in test [6], in test [16], in test [8], in test [9], in test [11] and in test [17] was “inactive” each time. Also, the Potency result in [12], in [13] and in [14] was “inactive” each time. For the same molecule, the max response in test [10] is 2.93%.
With `O=[N+]([O-])C1(Br)COCOC1`, the Potency in test [1] was 38.9 µM (active); in test [3] it was 113 µM (active); in [5] it was 54.9 µM (active); in [7], 49 µM (active); in test [16], 49 µM (active); in test [8], 38.9 µM (active). The Potency was 54.9 µM (active) in test [9]; 34.7 µM (active) in [10]; 54.9 µM (active) in test [11]; 49 µM (active) in [12]; 54.9 µM (active) in [13]; 43.6 µM (active) in [14]. Moreover, in [19], the activity change, positive = activation is -12.2%. The Potency result in [6] is “inactive”.
On to `Nc1ccc(F)cc1`, for which the Potency result in [2], in test [4], in test [18], in [6], in [8] and in test [9] was “inactive” throughout. Also, the Potency entry in [11], in test [17], in test [12], in [13] and in test [14] was “inactive” in each case. For the same molecule, in test [19], the activity change, positive = activation is 0.224%. The max response in test [10] was 14.2%.
As for `CC(C)C(=O)OCCOc1ccccc1`, the Potency entry in [1], in test [2], in [3], in test [6], in [7] and in test [16] was “inactive” throughout. Also, the Potency entry in test [8], in [9], in test [11], in test [17], in test [12] and in test [13] was “inactive” throughout. In addition, in [14], the Potency result was “inactive”. Also, the outcome in test [15] was inactive. The max response in test [10] was 2.62%.
Turning to `CCc1ccc(C)cc1`, the Potency entry in [1], in test [2], in [3], in [18], in [6] and in test [7] was “inactive” throughout. Moreover, the Potency entry in test [16], in test [8], in [9], in test [11], in test [12] and in test [13] was “inactive” throughout. Also, in test [14], the Potency entry was “inactive”. In [15], the outcome was inactive. For the same molecule, the max response in test [10] was 11.4%.
Consider `CCCOC(=O)c1c(Cl)c(Cl)c(Cl)c(Cl)c1C(=O)OCCC`, for which the Potency entry in [2], in test [3], in test [4], in test [5], in [18] and in [6] was “inactive” in each case. Further, the Potency entry in [7], in test [8], in test [9], in test [11], in test [17] and in [12] was “inactive” throughout. For the same molecule, the Potency result in [13] and in test [14] was “inactive” in each case. Moreover, the molecule was called inactive in test [15]. The activity change, positive = activation in test [19] was 6.22%. The max response in test [10] is 3.32%.
In the case of `CC(C)COC(=O)c1ccc(O)cc1`, the Potency entry in test [1], in [3], in test [5], in test [6], in [7] and in [9] was “inactive” in each case. Further, in [12], the Potency entry was “inactive”. In addition, the molecule was classed as inactive in [15].
In the case of `c1ccc(CNc2ncnc3c2ncn3C2CCCCO2)cc1` (stereo not drawn), the Potency entry in [1], in test [3], in [5], in test [6], in [7] and in test [16] was “inactive” in each case. For the same molecule, the Potency result in test [9], in test [11], in test [12], in [13] and in test [14] was “inactive” in each case.
`c1ccc(CCCc2ccncc2)cc1`: the Potency entry in test [2], in test [5], in test [18], in test [6], in test [9] and in [12] was “inactive” throughout. Further, the outcome in [15] was inactive. The max response in [10] was -19.7%. Besides, the Potency in [17] was 12.3 µM (active).
On to `CC(C)Cc1ccc(CC(=O)O)cc1`, for which the Potency result in [1], in test [2], in test [4], in test [5], in [18] and in test [7] was “inactive” each time. Further, the Potency result in test [8], in [9] and in [12] was “inactive” throughout. Besides, the molecule was classed as inactive in test [15]. Also, in [19], the activity change, positive = activation was -10.3% [at 42.5 µM]. For the same molecule, the max response in [10] is 4.43%. Besides, the Potency was 10.7 µM (active) in test [11], 19 µM (active) in test [17], 19 µM (active) in [13] and 21.3 µM (active) in [14].
With `O=c1[nH]c2cc(C(F)(F)F)c(N3CCOCC3)cc2n(CP(=O)(O)O)c1=O`, the Potency result in [2], in test [5], in [6], in [7], in [8] and in test [9] was “inactive” each time. For the same molecule, the Potency entry in test [11], in test [17], in [12], in test [13] and in test [14] was “inactive” throughout. The max response in test [10] is 8.28%.
As to `CCN(CC)c1ccc(C(=C2C=CC(=[N+](CC)CC)C=C2)c2ccc(S(=O)(=O)O)cc2S(=O)(=O)[O-])cc1`, the Potency in test [1] was 8.71 µM (active); in [3], 12.7 µM (active); in [4], 9.69 µM (active). Further, the call in test [15] was inactive. Also, the Potency result in test [5], in [18], in test [6], in test [7], in test [16] and in test [8] was “inactive” each time. The Potency entry in test [9], in test [11], in test [12], in [13] and in [14] was “inactive” in each case. The max response in [10] was -1.18%.
